ADAM10 inh: inhibitors of human ADAM10. AID 720582. 370,000 compounds, 0.62% hits. recombinant ADAM10, EDANS/DABCYL FRET peptide cleavage, 3 h. inhibition, % at 7 µM;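 active means inhibition above a per-campaign cutoff equal to the mean of compounds falling between control-based bounds plus 3 SD, cut at about 20% in these data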
Target sequence (O14672 214-748 limits assumed): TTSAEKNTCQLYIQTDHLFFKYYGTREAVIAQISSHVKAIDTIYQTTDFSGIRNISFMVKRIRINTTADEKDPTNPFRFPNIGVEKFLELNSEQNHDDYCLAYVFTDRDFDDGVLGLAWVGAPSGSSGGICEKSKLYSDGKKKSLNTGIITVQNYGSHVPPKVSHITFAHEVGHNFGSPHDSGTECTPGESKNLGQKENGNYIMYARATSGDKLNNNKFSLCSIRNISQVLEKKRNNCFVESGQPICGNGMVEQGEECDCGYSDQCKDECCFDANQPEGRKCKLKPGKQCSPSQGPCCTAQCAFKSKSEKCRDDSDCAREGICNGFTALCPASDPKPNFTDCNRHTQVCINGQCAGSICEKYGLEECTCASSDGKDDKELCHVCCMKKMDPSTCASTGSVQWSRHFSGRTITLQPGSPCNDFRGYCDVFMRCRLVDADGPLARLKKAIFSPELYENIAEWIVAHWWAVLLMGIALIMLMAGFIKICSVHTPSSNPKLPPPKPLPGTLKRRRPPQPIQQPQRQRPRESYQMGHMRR
PLC-gamma1 inh: inhibitors of human phospholipase C gamma1; P19174; purified PLC-gamma1, fluorogenic substrate, fluorescence; inhibition, % at 12.2 µM; 370,000 compounds, 0.84% hits; in the data active means inhibition above about 9.5%
KLK7 zymogen act: activators of human kallikrein-7 zymogen; activation, % at 7 µM; purified proKLK7, EDANS-DABCYL substrate fluorescence; 100% is mature enzyme control, 0% vehicle; AID 652039; 370,000 compounds, 0.9% hits;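 active means activation above the mean of all tested compounds plus 3 SD, computed per campaign excluding outliers beyond control limits, cut at about 13% in these data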
PLC-beta3 inh: PLC-beta3 (human) inhibition, primary screen; Purified PLC-beta3, fluorogenic substrate, fluorescence; Q01970; inhibition, % at 12.2 µM; 370,000 compounds, 0.18% hits; in the data active means inhibition above about 11%
ADAM17 inh: ADAM17 inhibition, QFRET primary screen. P78536. recombinant ADAM17, EDANS/DABCYL FRET peptide cleavage. inhibition, % at 6.95 µM. 370,000 compounds, 0.83% hits. AID 720648;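 active means inhibition above the mean of compounds lying between control limits plus 3 SD, set per campaign, cut at about 8.5% in these data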
proKLK7 act conf: confirmation of human kallikrein-7 zymogen activators. shares compounds with KLK7 zymogen act. purified proKLK7, EDANS-DABCYL substrate fluorescence; scaled: vehicle 0, mature enzyme 100. activation, % at 7 µM. 3,200 compounds, 68% hits;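 active means activation, as change over the incubation, above the mean of all tested compounds plus 3 SD, cut at about 13% in these data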
EDANS-DABCYL int: fluorescence interference counter-screen for KLK7 activators; shares compounds with KLK7 zymogen act; EDANS-DABCYL substrate fluorescence interference, no enzyme, 4 h; solvent 0%, active enzyme control 100%; activation, % at 7 µM; 3,200 compounds, 80% hits;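 active means activation above the all-compound mean plus 3 SD, ignoring values outside control-based bounds, cut at about 4.8% in these data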;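 further: value is the 4 h activation minus the activation read at time zero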
K7 EDANS ctr: EDANS fluorescence interference in dose response, no enzyme | shares compounds with KLK7 zymogen act | EDANS-DABCYL peptide fluorescence interference | EC50, µM | 250 compounds, 20% hits;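 active means compounds that raise the fluorescence signal in this interference counterscreen, with EC50 at or below 10 µM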;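 further: intact quenched peptide substrate alone read at 355 nm excitation and 520 nm emission; signal is fluorescence gain from T0 to T4 after four hours at room temperature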
Of the large screens only hits and unclear results are named; the others gave an inactive call (follow-up assays come after a bar, where shown). In the library only some 2.9% were active in any assay of this set; here they are far more common.

CC1CCc2[nH]c3ccc(C(=O)NCCCOC(C)C)cc3c2C1 (stereo not given)	KLK7 zymogen act 14 | proKLK7 act conf inactive | EDANS-DABCYL int 12
COc1cc2c(cc1OC)CN(c1ccc3ccccc3n1)CC2	KLK7 zymogen act 42 | proKLK7 act conf 70 | EDANS-DABCYL int 80
O=C(O)CNC(=O)CC1S/C(=N/N=C/c2ccccc2O)NC1=O (stereo not given)	KLK7 zymogen act 21 | proKLK7 act conf 34 | EDANS-DABCYL int 41
CCOc1ccc2[nH]cc(-c3csc(N)n3)c2c1	none
CCOC(=O)c1c(-c2ccccc2)oc2ccc(O)cc12	none
CCCCn1c(N)c(N(CCOC)C(=O)COC(=O)c2ccccc2NCCO)c(=O)[nH]c1=O	KLK7 zymogen act 36 | proKLK7 act conf 19 | EDANS-DABCYL int 22
O=S(=O)(Nc1cccc(-c2cn3cccnc3n2)c1)c1ccccc1	KLK7 zymogen act 70.0 | proKLK7 act conf 14.9 | EDANS-DABCYL int 17.7
COc1ccc(S(=O)(=O)NCCc2cn3nc(C)c(C)nc3n2)cc1F	KLK7 zymogen act 20.1 | proKLK7 act conf 72.6 | EDANS-DABCYL int 81.2
Cc1ccccc1N1C(=O)c2cccc3c(N(C)CCO)ccc(c23)C1=O	KLK7 zymogen act 13.3 | proKLK7 act conf inactive | EDANS-DABCYL int 10.2
O=C(Nc1nc(-c2cccs2)cs1)c1ccc(Cl)cc1	none
Nc1[nH]c(C(=O)c2ccc(Br)cc2)c(-c2ccc(Br)cc2)c1C(=O)NCc1ccc(-c2ccccc2)cc1	none
Cc1nc2sc(C(=O)c3ccccc3)c(N)c2c(C)c1C	KLK7 zymogen act 50 | proKLK7 act conf inactive | EDANS-DABCYL int inactive
CCCCc1cc(=O)oc2cc(O)cc(O)c12	KLK7 zymogen act 78.0 | proKLK7 act conf 69.7 | EDANS-DABCYL int 69.8
COc1cc(C(=O)Nc2cc(-c3cn4cccnc4n3)ccc2C)cc(OC)c1OC	KLK7 zymogen act 47.3 | proKLK7 act conf inactive | EDANS-DABCYL int inactive
Cn1c(=O)c2cc(NC(=O)NCCc3ccccc3)ccc2n1Cc1ccccc1	none
C=CC[C@@H](CC(=O)NCCO)C(=O)N[C@H](COC(=O)[C@H](CC=C)CC(=O)OC(C)(C)C)Cc1c[nH]c2ccccc12	none
O=C(c1c(F)cccc1F)N1CCC(Oc2cccnc2)CC1	none
O=C(c1ccc(F)cc1)C1CCN(S(=O)(=O)c2ccccc2)CC1	none
CCCCN1CCN(C(=O)C2CCN(S(=O)(=O)c3ccc4[nH]c(=O)oc4c3)CC2)CC1	none
O=C1CCC[C@H]2C[C@H](NCc3cccnc3)CC[C@]23CCCN13	none (no result: KLK7 zymogen act)
CCCCCCCCN1C(=O)[C@@H](CC(=O)NCc2ccc(OC)c(OC)c2)C[C@@]2(C(=O)OC)C1=C[C@H](COCc1ccccc1)O[C@@H]2C	none
COc1ccc(-c2ccc3nnc(SCC(=O)N4CCCC4)n3n2)cc1	KLK7 zymogen act 15.2 | proKLK7 act conf 17.2 | EDANS-DABCYL int 12.7 | K7 EDANS ctr inactive
CCOC(=O)C1=CN(C)C=C(C(=O)OCC)C1c1ccsc1	KLK7 zymogen act 29 | proKLK7 act conf inactive | EDANS-DABCYL int inactive
C=CCN1C(=O)[C@@H](CC(=O)N2CCCCC2)[C@]2(C(=O)OC)CCCCC=C12	none
CCCCOCCCNC(=O)C[C@@H]1C[C@@]2(C(=O)OC)CCCCC=C2N(Cc2cccc3ccccc23)C1=O	none
COc1cc(C2C(C#N)=C(N)OC3=C2C(=O)CC(C)(C)C3)c([N+](=O)[O-])cc1OC (stereo not given)	KLK7 zymogen act 20.1 | proKLK7 act conf 20.6 | EDANS-DABCYL int 18.0

Bioassay records from PubChem BioAssay.
